Laboratory results taken from PMC6212790, “How bacterial xenogeneic silencer rok distinguishes foreign from self DNA in its resident genome”.
Whole data set: some 33,000 sequences, median “e-score” near -0.038, cut for the highest 2% near 0.33. Many of the other results were omitted from the sample, so the highest values are more common in it than they were.

Biological target: T1, GST-Rok-C97-191 (Bacillus subtilis subsp. subtilis str. …, UniProt O34857 97-191)
T1 sequence: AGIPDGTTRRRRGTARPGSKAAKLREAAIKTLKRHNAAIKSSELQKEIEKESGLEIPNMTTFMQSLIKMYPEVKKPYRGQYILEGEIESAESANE
Assay: protein binding microarray; Rok is a gene silencer of Bacillus subtilis; high values mean tight binding
Conditions: protein: recombinant; tags: GST (pTH5325, pDEST15-Magic modified); dsDNA, one strand shown
In short: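 Each has a 25-mer constant primer and a 35-mer variable part from a de Bruijn sequence of order 10, covering every non-palindromic 8-mer at least 32 times (palindromic 16). Preference for each 8-mer is given as a rank-based, unitless enrichment score (E-score). Its range runs from 0.5 (most favored) to −0.5 (most disfavored).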

| Sequence | binding signal |
| --- | --- |
| AGTCCAAT | -0.0629 E-score |
| AATTGTTA | 0.234 E-score |
| AGATAGAC | 0.0495 E-score |
| CGTATATC | 0.316 E-score |
| GTACCCAA | -0.0765 E-score |
| ACGCCAAA | -0.128 E-score |
| AACTACTC | 0.363 E-score |
| AGCCAATG | -0.162 E-score |
| TATGACAA | -0.00238 E-score |
| TCGATCAA | 0.27 E-score |
| ACTACTAC | 0.419 E-score |
| ATATATAA | 0.449 E-score |
| ACAATATA | 0.354 E-score |
| ATCTACCA | 0.469 E-score |
| CACTGACG | 0.009 E-score |
| CGCCACCG | -0.0411 E-score |
| AACGCAAA | -0.043 E-score |
| CTCTATAA | 0.0363 E-score |
| AAACTAAA | 0.296 E-score |
| CGTCCACG | -0.161 E-score |
| CGAATCTA | 0.256 E-score |
| AATATTTA | 0.311 E-score |
| ACCGTAGT | 0.0984 E-score |
| CACTACAA | 0.173 E-score |
| CTTATATA | 0.321 E-score |

| Sequence | binding signal |
| --- | --- |
| ATACCTAT | 0.323 E-score |
| CTCCATAA | -0.175 E-score |
| CGCTATCA | 0.0552 E-score |
| AGCTAGTA | 0.336 E-score |
| TAGATCAA | 0.156 E-score |
| ATGTACCC | 0.0999 E-score |
| ATAGTTGG | 0.00189 E-score |
| TAAATGCA | 0.289 E-score |
| ACCAACTA | 0.161 E-score |
| TCATACCA | 0.0725 E-score |
| CTCTACTA | 0.2 E-score |
| GAATATAC | 0.293 E-score |
| GCTATGTA | 0.226 E-score |
| CGACCAAC | -0.152 E-score |
| CGCTTTGA | -0.0415 E-score |
| CATATGGA | 0.0214 E-score |
| AACTAATA | 0.288 E-score |
| AATTAATA | 0.305 E-score |
| TTCAACAA | 0.0826 E-score |
| ATAGTAGC | 0.378 E-score |
| ATATCTTC | 0.344 E-score |
| AAGTAAGG | 0.0741 E-score |
| ATATACCA | 0.344 E-score |
| TCTACTCA | 0.188 E-score |
| ATTTCTGG | 0.0299 E-score |

| Sequence | binding signal |
| --- | --- |
| CACTACCA | 0.0866 E-score |
| ATAAACGG | 0.19 E-score |
| CGGGACTA | 0.0767 E-score |
| ATATTTGC | 0.295 E-score |
| ATATTAAC | 0.296 E-score |
| AAGATAAC | 0.131 E-score |
| AGTTTCTC | 0.244 E-score |
| CAGTATGC | -0.144 E-score |
| CAATGTAA | -0.0287 E-score |
| ACTAATAC | 0.248 E-score |
| AAGCAAGT | -0.0255 E-score |
| GTCATCAA | -0.132 E-score |
| ACTACTCT | 0.19 E-score |
| GCTACGGA | -0.0221 E-score |
| ATTTTATC | 0.328 E-score |
| TTATATAA | 0.384 E-score |
| AGTATTTA | 0.301 E-score |
| TGTTAAAA | -0.0158 E-score |
| GTATACCA | 0.267 E-score |
| AAACTAAG | 0.251 E-score |
| AGTTACAA | 0.163 E-score |
| TACTAAAA | 0.421 E-score |
| AAATAGAT | 0.343 E-score |
| ATTGGTAG | 0.38 E-score |
| GATAACGA | 0.0698 E-score |

| Sequence | binding signal |
| --- | --- |
| TCCGCTCA | -0.118 E-score |
| AGTAGTTG | 0.393 E-score |
| AAACAGTC | -0.0408 E-score |
| CCATAGCA | -0.0019 E-score |
| ATTATCTA | 0.385 E-score |
| AAACTAAT | 0.36 E-score |
| ACTAAAAC | 0.26 E-score |
| AGCGACCT | 0.06 E-score |
| ACCAGTAT | 0.196 E-score |
| CCTAAATC | -0.11 E-score |
| AACTACGT | 0.338 E-score |
| AATATATG | 0.337 E-score |
| AAAATTTA | 0.282 E-score |
| AATCTGGA | -0.12 E-score |
| AACTGGAC | -0.0284 E-score |
| ATAGTTAG | 0.35 E-score |
| ATGACCCA | -0.129 E-score |
| GAAAGTAC | 0.35 E-score |
| AAGGTCTA | -0.133 E-score |
| AATTACTC | 0.255 E-score |
| CTTATATC | 0.117 E-score |
| ATGTAGTA | 0.407 E-score |
| AAACTACA | 0.387 E-score |
| GGGTAGAA | 0.384 E-score |
| GTGTACTA | 0.16 E-score |

| Sequence | binding signal |
| --- | --- |
| TATTTACA | 0.235 E-score |
| GGAAGTCA | -0.092 E-score |
| TTCCTCAA | 0.041 E-score |
| ACATCGAA | 0.0242 E-score |
| ATTTTTCG | 0.181 E-score |
| ATAAACTA | 0.359 E-score |
| GATAAAAA | 0.234 E-score |
| AATTACCA | 0.33 E-score |
| GGACGTCC | -0.0863 E-score |
| AAGACGGC | -0.186 E-score |
| ATTACTGC | 0.11 E-score |
| ATGTAAAG | 0.164 E-score |
| TCTTAAAA | -0.0115 E-score |
| ACACTACA | 0.294 E-score |
| AACTAGTT | 0.439 E-score |
| ACTATACA | 0.302 E-score |
| GCATAACC | 0.0668 E-score |
| CCTACAGA | 0.064 E-score |
| AGATACCG | 0.171 E-score |
| AGTACTAA | 0.277 E-score |
| AATTAGTG | 0.28 E-score |
| CTTAATAC | 0.0879 E-score |
| AAGCGGGG | -0.141 E-score |
| ACTACCCA | 0.332 E-score |
| ACATTGCA | 0.0494 E-score |

| Sequence | binding signal |
| --- | --- |
| CCGGCAAG | -0.0857 E-score |
| ATGTAAAA | 0.351 E-score |
| GGACAGAC | -0.0976 E-score |
| GGTATAGA | 0.221 E-score |
| TGCCTAAA | -0.0357 E-score |
| ATAGAATG | 0.165 E-score |
| ATAGAAAC | 0.326 E-score |
| GTCCAATA | 0.0328 E-score |
| ATATATTC | 0.374 E-score |
| TAGTTTCA | 0.361 E-score |
| ATTCTTGC | 0.103 E-score |
| TAATTACA | 0.396 E-score |
| ACGGGGAA | 0.0307 E-score |
| ATTTTCCC | -0.00582 E-score |
| TGCTGGAA | -0.107 E-score |
| GAACATAA | 0.144 E-score |
| AAAGTTAG | 0.156 E-score |
| CACTACTC | -0.0277 E-score |
| CTATAGTA | 0.371 E-score |
| AAGTCTAA | -0.0843 E-score |
| ACAACCGG | -0.0576 E-score |
| ATCATCTA | 0.148 E-score |
| GTAGATTA | 0.344 E-score |
| AGGTAGAT | 0.36 E-score |
| GAATGGTC | -0.121 E-score |

| Sequence | binding signal |
| --- | --- |
| ACCAGACG | -0.153 E-score |
| AACTTCTA | 0.246 E-score |
| GACTATCA | -0.147 E-score |
| CGCAGAAG | -0.171 E-score |
| AGCTAGTC | 0.104 E-score |
| ACAGAGAG | -0.125 E-score |
| TAATTCCA | 0.207 E-score |
| ATAGTATG | 0.316 E-score |
| AAAAGCAA | 0.148 E-score |
| CTCGAAAC | 0.104 E-score |
| CTATTTAA | 0.14 E-score |
| ACCTTCCG | -0.0992 E-score |
| ATATACAG | 0.317 E-score |
| AACAAGTA | 0.371 E-score |
| CGTACGTA | 0.05 E-score |
| AACTAAAC | 0.00571 E-score |
| AATAGCGC | 0.114 E-score |
| GATCTACC | 0.35 E-score |
| AAAACTCC | 0.137 E-score |
| ATCTACTC | 0.206 E-score |
| AACAAGTT | 0.0415 E-score |
| ACCATTGG | -0.182 E-score |
| GACCGCTA | 0.0642 E-score |
| GTGATATA | 0.245 E-score |
| ACCGCTCG | -0.0635 E-score |

| Sequence | binding signal |
| --- | --- |
| GACCCAAC | -0.142 E-score |
| CGAGTCTA | -0.0403 E-score |
| AGCTCGTA | 0.00298 E-score |
| AGAAATAG | 0.326 E-score |
| ATGATGGG | -0.0998 E-score |
| AATACTCT | 0.131 E-score |
| CAATTGTG | 0.0188 E-score |
| ACATATAT | 0.4 E-score |
| GATAGCGC | 0.191 E-score |
| CCCGAAAC | -0.179 E-score |
| GAAGAAAC | 0.108 E-score |
| AAAATTAT | 0.239 E-score |
| AGAGCCAG | -0.194 E-score |
| GATATCGA | 0.223 E-score |
| AATCTACG | 0.36 E-score |
| CATCCATC | -0.0668 E-score |
| CGGCAAAC | 0.168 E-score |
| ATGATCCA | 0.0416 E-score |
| ACTACAAG | 0.137 E-score |
| CTTTGCGC | -0.101 E-score |
| GATTTGCC | -0.0374 E-score |
| TATGCCCA | -0.134 E-score |
| AGTAAAAT | 0.329 E-score |
| CTGAAAAG | 0.0606 E-score |
| AGCTATCA | 0.335 E-score |

| Sequence | binding signal |
| --- | --- |
| CAACTACC | 0.271 E-score |
| GAAAACTA | 0.336 E-score |
| CCTAGTTA | 0.168 E-score |
| ATTTCTAA | 0.357 E-score |
| CGTAAGTA | 0.16 E-score |
| AATGTCGT | -0.087 E-score |
| CTTCCTCA | -0.0806 E-score |
| CTATGTTA | 0.256 E-score |
| AGCTTTGA | 0.0387 E-score |
| AAGTATGA | 0.179 E-score |
| ACGTCGAT | 0.108 E-score |
| AACCCCTA | -0.0905 E-score |
| ACTTATAA | 0.338 E-score |
| AATAGATG | 0.267 E-score |
| CTATCTAA | 0.282 E-score |
| AGTCGAGC | -0.0631 E-score |
| CCAGTTCG | -0.177 E-score |
| AAGTACTT | 0.325 E-score |
| CGCGCTAA | 0.329 E-score |
| CACTACAC | 0.0572 E-score |
| GCAGGGGA | -0.184 E-score |
| CAACCCTG | -0.104 E-score |
